Test results: the supplement of paper PMC9694430

Assays:
Experiment in all cases: thermal shift delta Tm vs DMSO control; higher = stronger stabilization (binding)
Conditions in all cases: 12.5 µM; protein concentration 2 µM
LOC_OS01G57100-cb003 = system: LOC_OS01G57100-cb003
Method in brief: (§1)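 Compounds dissolved in DMSO were added to purified rice kinase domain constructs, which had been expressed in E. coli, for differential scanning fluorimetry. Each well held 19.5 μl of 2 μM kinase in 100 mM potassium phosphate pH 7.5, 150 mM NaCl, 10% glycerol and 5 × SYPRO Orange. Fluorescence was followed from 25°C to 95°C at a rate of 0.05°C/s. Shifts in Boltzmann-fitted melting temperature are triplicate means relative to DMSO-only protein.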

LOC_OS01G60330-cb001 = system: LOC_OS01G60330-cb001
Method in brief: as §1

LOC_OS01G60700-cb002 = system: LOC_OS01G60700-cb002
Method in brief: as §1

LOC_OS01G63280-cb003 = system: LOC_OS01G63280-cb003
Method in brief: as §1

LOC_OS01G67340-cb003 = system: LOC_OS01G67340-cb003
Method in brief: as §1

LOC_OS01G70970-cb002 = system: LOC_OS01G70970-cb002
Method in brief: as §1

LOC_OS02G07810-cb001 = system: LOC_OS02G07810-cb001
Method in brief: as §1

LOC_OS02G08530-cb003 = system: LOC_OS02G08530-cb003
Method in brief: as §1

LOC_OS02G14120-cb001 = system: LOC_OS02G14120-cb001
Method in brief: as §1

LOC_OS02G17970-cb001 = system: LOC_OS02G17970-cb001
Method in brief: as §1

SMILES	thermal shift delta Tm (LOC_OS01G57100-cb003)	thermal shift delta Tm (LOC_OS01G60330-cb001)	thermal shift delta Tm (LOC_OS01G60700-cb002)	thermal shift delta Tm (LOC_OS01G63280-cb003)	thermal shift delta Tm (LOC_OS01G67340-cb003)	thermal shift delta Tm (LOC_OS01G70970-cb002)	thermal shift delta Tm (LOC_OS02G07810-cb001)	thermal shift delta Tm (LOC_OS02G08530-cb003)	thermal shift delta Tm (LOC_OS02G14120-cb001)	thermal shift delta Tm (LOC_OS02G17970-cb001)
O=C1NC(=O)C(=Cc2ccc(-c3ccc(F)cc3)o2)S1 (stereo in doubt)	3.43 °C	0.21 °C	0.92 °C	0.52 °C	1.18 °C	0.36 °C	1.67 °C	1.15 °C	0.34 °C	1.28 °C
COc1cc(F)c(F)c(Nc2ccc(I)cc2F)c1NS(=O)(=O)C1(C[C@H](O)CO)CC1 [Refametinib (RDEA119, Bay 86-9766)]	0.45 °C	1.69 °C	0.96 °C	0.75 °C	-0.44 °C	0.49 °C	0.84 °C	0.79 °C	1.54 °C	1.26 °C
CCCCCCCCCC(=O)CC(O)S(=O)(=O)O (stereo not given) [Sodium Houttuyfonate]	1.15 °C	0.04 °C	0.03 °C	0.07 °C	0.28 °C	0.09 °C	0.29 °C	0.25 °C	-0.08 °C	1.73 °C
Nc1nccc(Oc2ccc(NC(=O)c3c[nH]cc(-c4ccc(F)cc4)c3=O)cc2F)c1Cl	2.6 °C	1.42 °C	1.09 °C	7.56 °C	2.23 °C	6.22 °C	1.41 °C	2.08 °C	8.06 °C	1.52 °C
CN1CCN(Cc2ccc(-c3cnc4[nH]cc(-c5ccc6[nH]ccc6c5)c4c3)cc2)CC1	2.72 °C	5.96 °C	2.47 °C	7.33 °C	7.26 °C	10.2 °C	1.34 °C	5.47 °C	10.8 °C	0.97 °C
